According to ChEMBL document CHEMBL4888484, “Replenishing the malaria drug discovery pipeline: Screening and hit evaluation of the MMV Hit Generation Library 1 (HGL1) against asexual blood stage Plasmodium falciparum ,using a nano luciferase reporter read-out” (2022):
Hit rate of the full screen: of about 150,000 compounds, about 540 (0.36%) showed an effect of 50% or more. The entries come from a sample that favours strong results as a whole.

System: Plasmodium falciparum
Experiment: Primary screen in NF54 nanoGlo assay, in single point, at 2uM, 72h; a lower Z score goes with more inhibition
Assay type: functional, Erythrocyte
Conditions: timepoint 72 hour

Q: With `COc1ccccc1C(=O)NC1=NN2C(=NC(c3ccc(Cl)cc3)=C[C@H]2c2ccccc2)N1` as the compound, how does the “% Inhibition” value read?
A: Its value is -8%.

Q: What about the Z score of the same compound?
A: Its Z score is 0.83.

Q: Which results are given for `Cn1c(-c2ccccc2)cn2cc(-c3ccc(F)cc3)nc12`?
A: % Inhibition: 38%; Z score: -0.19

Q: Which “% Inhibition” value does the source give for `COc1ccc(CN2C(=O)Cc3ccccc3[C@@H](C(=O)O)[C@@H]2c2ccccc2)c(OC)c1` here?
A: Its value is 0%.

Q: And the Z score?
A: The Z score was -0.05.

Q: With `CC(CCc1cccn1C)NC(=O)NC1CCN(c2cnn(C)c2)C1` (centres undefined) as the compound, how does the “% Inhibition” value read?
A: Its value is -1%.

Q: What about the Z score of the same compound?
A: Its Z score is 0.08.

Q: With `CC(C)c1ocnc1C(=O)NC[C@H]1[C@H](c2ccccc2)C1(F)F` as the compound, how does the “% Inhibition” value read?
A: Its value is -3%.

Q: And the Z score?
A: The Z score was 0.47.

Q: Which results are given for `Cc1c(F)cccc1-c1ccc(CNc2cccc(CN3CCC(O)CC3)c2)o1`?
A: % Inhibition: 8%; Z score: -0.88

Q: How did the “% Inhibition” value turn out when `Cc1ccc(C2=C[C@@H](c3ccc(C)cc3)n3nc(NC(=O)c4cccc(Cl)c4)nc3N2)cc1` was run?
A: Its value is 16%.

Q: And the Z score?
A: The Z score was -2.03.

Q: What does the source list for `COc1ccc(-c2cc3nc(C)cc(N4CCC(C(=O)NCc5ccccc5)CC4)n3n2)cc1`?
A: % Inhibition: 4%; Z score: -0.42

Q: For `CCOc1cc(C(c2c(C)n(C)n(-c3ccccc3)c2=O)c2c(C)n(C)n(-c3ccccc3)c2=O)ccc1OCc1ccccc1`, which “% Inhibition” value is on record?
A: The value was 75%.

Q: What about the Z score of the same compound?
A: The Z score was -5.78.

Q: `CCn1cc(-c2n[nH]cc2C(=O)N2CCN(CC(C)C)C(=O)C2)cn1` was tested. Which “% Inhibition” value did it give?
A: Its value is 3%.

Q: And the Z score?
A: The Z score was -0.32.

Q: Which results are given for `CCCN(CCc1cccs1)C(=O)CCc1cscn1`?
A: % Inhibition: -14%; Z score: 1.18

Q: For `Cn1cccc(C(=O)N2CCC(c3nnc(C(F)(F)F)o3)CC2)c1=O`, which “% Inhibition” value is on record?
A: Its value is -12%.

Q: What about the Z score of the same compound?
A: The Z score was 1.33.

Q: Which results are given for `O=C(Nc1cnc2ccccc2c1)c1ccccc1C(=O)c1ccc(F)cc1`?
A: % Inhibition: 93%; Z score: -10.24

Q: How did the “% Inhibition” value turn out when `C[C@@H](CNc1nc(-c2ccccc2)nc2nc(-c3ccc(Cl)cc3)oc12)N1CCOCC1` was run?
A: Its value is -17%.

Q: And the Z score?
A: Its Z score is 2.25.

Q: `Cn1nccc1[C@@H]1CN(C(=O)NCc2ccon2)CCO1` was tested. Which “% Inhibition” value did it give?
A: Its value is -3%.

Q: And the Z score?
A: Its Z score is 0.43.

Q: For `Cc1ccc(-c2nccn3cc(C(=O)N4CCCCC4)nc23)cc1`, which “% Inhibition” value is on record?
A: The value was -2%.

Q: And the Z score?
A: Its Z score is 0.32.

Q: `OCCN(CCO)c1ccc(C(c2ccccc2Cl)c2ccc(N(CCO)CCO)cc2Cl)c(Cl)c1` was tested. Which “% Inhibition” value did it give?
A: Its value is -9%.

Q: And the Z score?
A: The Z score was 1.44.

Q: `COc1cccc(NC(=O)Cc2c(C)nn(-c3nc(-c4ccc(C)cc4)cs3)c2C)c1` was tested. Which “% Inhibition” value did it give?
A: Its value is -13%.

Q: What about the Z score of the same compound?
A: The Z score was 1.45.

Q: With `CC[n+]1c(/C=C/N(C)c2ccccc2)oc2ccc(-c3ccccc3)cc21` as the compound, how does the “% Inhibition” value read?
A: Its value is 88%.

Q: What about the Z score of the same compound?
A: Its Z score is -9.92.

Q: Which “% Inhibition” value does the source give for `CCn1ncnc1CNC1CC(c2ccc(Br)cc2)C1` (centres undefined) here?
A: The value was -13%.

Q: And the Z score?
A: The Z score was 1.96.

Q: How did the “% Inhibition” value turn out when `Cc1noc(CCCC(=O)N2CCN(C3CCCC3O)CC2)n1` (centres undefined) was run?
A: The value was -26%.

Q: And the Z score?
A: The Z score was 3.

Q: Which results are given for `Cc1csc(Oc2ccc(N)cc2F)n1`?
A: % Inhibition: -12%; Z score: 1.47

Q: With `CCCCN(CC)CCNC(=O)C1CCN(C2=NS(=O)(=O)C(c3ccc(OC)cc3)=C2C)CC1` as the compound, how does the “% Inhibition” value read?
A: Its value is 57%.

Q: And the Z score?
A: The Z score was -3.61.

Q: How did the “% Inhibition” value turn out when `COC(=O)[C@@H]1C[C@@H](O)CN1Cc1ccncc1Cl` was run?
A: The value was -4%.

Q: What about the Z score of the same compound?
A: The Z score was 0.5.

Q: With `Cc1ccc(C(=O)N2CCC3(CCc4nn(Cc5ccccc5)c(=O)n4CC3)CC2)s1` as the compound, how does the “% Inhibition” value read?
A: The value was -7%.

Q: And the Z score?
A: The Z score was 0.82.

Q: What does the source list for `Cc1cn2nc(C(=O)NCCc3ccccc3)cc2c(=O)[nH]1`?
A: % Inhibition: 3%; Z score: -0.45

Q: For `O=C(Nc1cccc2cccnc12)c1csnn1`, which “% Inhibition” value is on record?
A: The value was 6%.

Q: And the Z score?
A: Its Z score is -1.1.

Q: `CNc1nc(Nc2ccc3c(c2)OCCO3)nc2ccccc12` was tested. Which “% Inhibition” value did it give?
A: The value was 89%.

Q: What about the Z score of the same compound?
A: Its Z score is -16.08.

Q: For `O=C(Nc1cccc2c1CCCC2)c1cccc(S(=O)(=O)N2CCCCC2)c1`, which “% Inhibition” value is on record?
A: The value was -16%.

Q: And the Z score?
A: Its Z score is 1.73.

Q: Which results are given for `O=C(NCc1ccc(F)cc1)C1[C@@H]2C=C[C@@]3(CN(Cc4ccccc4Cl)C(=O)[C@H]13)O2` (some centres undefined)?
A: % Inhibition: -9%; Z score: 1.29

Q: Which “% Inhibition” value does the source give for `Cc1ccc(S(=O)(=O)N(CC(=O)N[C@@H](C)c2ccccc2)c2cccc(Br)c2)cc1` here?
A: The value was 50%.

Q: And the Z score?
A: Its Z score is -1.08.

Q: `Cc1ccc(NC(=O)N2CCC(C(NC(=O)c3ccccc3)C(=O)N3CCCCC3C)CC2)cc1` (centres undefined) was tested. Which “% Inhibition” value did it give?
A: The value was 70%.

Q: What about the Z score of the same compound?
A: The Z score was 0.76.

Q: Which “% Inhibition” value does the source give for `O=C1N(CC2CCCCC2)CCC[C@@]1(O)CN1CCOCC1` here?
A: Its value is -7%.

Q: And the Z score?
A: Its Z score is 1.35.

Q: How did the “% Inhibition” value turn out when `CC(CN1CCC(N2CCOCC2)C1)c1cccc(Cl)c1` (centres undefined) was run?
A: Its value is 5%.

Q: What about the Z score of the same compound?
A: Its Z score is -0.64.

Q: With `O=C(c1n[nH]c2c1CCc1ccccc1-2)N1CCCCCC1` as the compound, how does the “% Inhibition” value read?
A: Its value is -15%.

Q: What about the Z score of the same compound?
A: Its Z score is 1.3.

Q: Which results are given for `COc1ccccc1N(CC(=O)N[C@H](C)c1ccccc1)S(=O)(=O)c1ccc(C)cc1`?
A: % Inhibition: 1%; Z score: -0.13

Q: What does the source list for `Cc1c(C)n(CC(O)CNC(C)c2ccccc2)c2c(Cl)cccc12` (centres undefined)?
A: % Inhibition: 59%; Z score: -7.71

Q: `CN1CCC(N2CCC[C@H]2c2nc(-c3ccc(F)cn3)no2)CC1` was tested. Which “% Inhibition” value did it give?
A: Its value is 15%.

Q: What about the Z score of the same compound?
A: The Z score was -1.76.

Q: Which “% Inhibition” value does the source give for `O=C(c1cc(-c2ccco2)n[nH]1)N1CCC(Oc2ccccn2)CC1` here?
A: Its value is -4%.

Q: What about the Z score of the same compound?
A: The Z score was 0.71.

Q: For `Cc1ncsc1CN(C)[C@@H](C(=O)O)c1ccsc1`, which “% Inhibition” value is on record?
A: The value was 3%.

Q: What about the Z score of the same compound?
A: Its Z score is -0.57.

Q: Which results are given for `Cc1cccc(N2CCN(C(=O)c3cn4c(n3)COCC4)CC2)c1C`?
A: % Inhibition: -8%; Z score: 1.36

Q: Which results are given for `O=C(c1ccncc1F)N1CCCC[C@@H]1CCc1ccccn1`?
A: % Inhibition: -23%; Z score: 2.29

Q: What does the source list for `Cc1ccc(C)c(-c2cnn(CC3CC3)c2)c1`?
A: % Inhibition: 0%; Z score: 0.02

Q: Which “% Inhibition” value does the source give for `COc1ccc(Cn2c(C)c(C3=CCN(S(=O)(=O)c4cc(C)c(C)cc4C)CC3)c3ccccc32)cc1` here?
A: Its value is 0%.

Q: And the Z score?
A: The Z score was 0.05.

Q: For `CCc1nc(C#N)cc(N2CCC[C@@H]2CS(C)(=O)=O)n1`, which “% Inhibition” value is on record?
A: The value was -2%.

Q: And the Z score?
A: Its Z score is 0.21.

Q: Which “% Inhibition” value does the source give for `COc1ccc(NC(=O)[C@H](NC(=O)Cc2c[nH]c3ccccc23)c2ccc(C)cc2)cc1` here?
A: Its value is -9%.

Q: What about the Z score of the same compound?
A: The Z score was 1.46.

Q: With `O=C(Cc1ccc(F)cc1Cl)N[C@@H](Cc1ccncc1)C1CC(O)C1` (some centres undefined) as the compound, how does the “% Inhibition” value read?
A: The value was -6%.

Q: What about the Z score of the same compound?
A: The Z score was 1.08.

Q: How did the “% Inhibition” value turn out when `Cc1ccsc1CN(Cc1cccnc1)CC(C)C` was run?
A: The value was -9%.

Q: What about the Z score of the same compound?
A: Its Z score is 0.87.

Q: `COc1ccc(CCNC(=O)c2cc3c(=O)[nH]c(C)cn3n2)cc1OC` was tested. Which “% Inhibition” value did it give?
A: Its value is 61%.

Q: And the Z score?
A: The Z score was -7.83.

Q: `O=C(Cc1n[nH]c(=O)c2ccccc12)N[C@H]1CCCc2c1[nH]c1c(Cl)cccc21` was tested. Which “% Inhibition” value did it give?
A: The value was 3%.

Q: And the Z score?
A: Its Z score is -0.39.

Q: `C[C@H]1CCN(Cc2ccncc2)CCN1Cc1ccccc1` was tested. Which “% Inhibition” value did it give?
A: Its value is -16%.

Q: What about the Z score of the same compound?
A: The Z score was 3.16.

Q: What does the source list for `CC(C)[C@H]1CN(C(=O)c2nc(C(F)(F)F)n3c2CCCC3)CCN1`?
A: % Inhibition: -15%; Z score: 1.9

Q: What does the source list for `COc1ccc(-c2c(C(F)(F)F)n[nH]c2-c2ccc(OCc3ccccc3F)cc2O)cc1`?
A: % Inhibition: 79%; Z score: -11.69

Q: What does the source list for `COc1ccc2[nH]c3c(c2c1)CCN(C(=O)c1cc(Cl)cc(Cl)c1)[C@@H]3c1ccccc1OC`?
A: % Inhibition: -11%; Z score: 1.21

Q: Which results are given for `COc1ccc(-c2cc3n(n2)C[C@@](C)(C(=O)NCc2ccccc2)N(Cc2ccc4c(c2)OCO4)C3=O)cc1`?
A: % Inhibition: 52%; Z score: -8.23

Q: `COCC(O)CN1CCC(NC2CCCc3cc(F)ccc32)CC1` (centres undefined) was tested. Which “% Inhibition” value did it give?
A: The value was 1%.

Q: And the Z score?
A: Its Z score is -0.12.

Q: With `COc1ccc(CNc2nc(-c3nnc(-c4ccccc4)o3)nc3ccccc23)cc1` as the compound, how does the “% Inhibition” value read?
A: The value was 55%.

Q: What about the Z score of the same compound?
A: Its Z score is -10.02.
